Laboratory results from PubChem BioAssay (NCI).
About 83,000 compounds went through this panel and 20% of them were active in at least one assay; those are over-represented in the sample as a whole.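 A percent growth of 40 corresponds to 60% growth inhibition; 0 means no net growth; -100 means all cells died. Active threshold: below 10.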 Values without a mark were called inactive. The source made the active and inactive calls.

What was measured:
Assay in all cases: NCI-60 one-dose screen, 48 h (100 = growth as untreated, 0 = no growth, -100 = all killed)
Settings in all cases: 10 µM unless noted
DU-145 prostate = tested on: DU-145 prostate
K-562 leukemia = tested on: K-562 leukemia
MALME-3M melanoma = tested on: MALME-3M melanoma
MDA-MB-231 breast = tested on: MDA-MB-231 breast
RXF 393 renal = tested on: RXF 393 renal
SF-268 CNS = tested on: SF-268 CNS
SF-295 CNS = tested on: SF-295 CNS
SF-539 CNS = tested on: SF-539 CNS
UACC-257 melanoma = tested on: UACC-257 melanoma
M14 melanoma = tested on: M14 melanoma

| SMILES | growth (DU-145 prostate) | growth (K-562 leukemia) | growth (MALME-3M melanoma) | growth (MDA-MB-231 breast) | growth (RXF 393 renal) | growth (SF-268 CNS) | growth (SF-295 CNS) | growth (SF-539 CNS) | growth (UACC-257 melanoma) | growth (M14 melanoma) |
| --- | --- | --- | --- | --- | --- | --- | --- | --- | --- | --- |
| COc1cc(-c2cc(-c3ccc(Nc4nc(Nc5ccc(Cl)cc5)nc(Nc5ccc(Cl)cc5)n4)cc3)no2)cc(OC)c1OC | 80.6% | 50.9% | 88.7% | 64.4% | 33.9% | 67.9% | 62.3% | 74.9% | 100% |  |
| COc1cc(/C=C/C(=O)N2CCN(C(=O)c3cc(OC)c(OC)c(OC)c3)CC2)ccc1OCCCOc1cc2c(cc1OC)C(=O)N1CCC[C@H]1C=N2 | 8.43% (active) | 1.04% (active) | -58.6% (active) | 9.01% (active) | -55.4% (active) | 2.8% (active) | -33.4% (active) | -32.3% (active) | -11.7% (active) |  |
| COc1ccc(C/C(C)=C(\c2ccc(Cl)cc2)c2ccc(OCCN3CCCC3)cc2)cc1 | 98.5% | 13% | 93.5% | 85.7% | 64.1% | 86.5% | 99.2% | 88% | 93.5% |  |
| CN(C)c1ccc(C(=S)c2ccc(N(C)C)cc2)cc1 | 98.9% | 28.4% | 50.3% | 72.2% | 84.2% | 79.7% | 80% | 77.1% | 81% |  |
| CCOC(=O)CC1CSC(N/N=C/c2ccc(F)c(Br)c2)=N1 (configuration not stated) | 103% | 90.5% | 101% | 109% | 111% | 92.3% | 96.8% | 106% | 103% |  |
| Cc1ccc(Cc2cnc(NC(=O)/C=C/c3ccc(C)o3)s2)cc1 | 33.9% | 18.6% | 35.2% | 67.9% | 41.6% | 52.9% | 23.6% | 23.6% | 62.5% |  |
| CC12OC(CC(O)C1O)n1c3ccccc3c3c4c(c5c6ccccc6n2c5c31)C(=O)N(CCN1CCCC1)C4=O (configuration not stated) | 3.68% (active) | 4.59% (active) | 13.2% | 56.9% | 21.1% | 29% | 2.23% (active) | 22.8% | 24.5% |  |
| CCN(CC)CCCC(Cc1ccccc1)Nc1c2ccc(Cl)cc2nc2ccc(OC)cc12 (configuration not stated) | 62.3% | -39.2% (active) | -78.3% (active) | -31.3% (active) | -51.7% (active) | 51.9% | -37.9% (active) | -87.5% (active) | -40.8% (active) |  |
| C=C(C)[C@@H]1CC[C@]2(C)[C@H](C=CC3=C4C[C@@](C)(CO)CC[C@]4(C)CC[C@]32C)[C@@]1(C)CCCN | -72.7% (active) | 0.273% (active) | -45.2% (active) | -75.7% (active) | -69.5% (active) | -55.8% (active) | 73.3% | -90% (active) | -60.4% (active) |  |
| COc1ccc2c(c1)C(C)Cc1c(ncnc1-n1cnc3cc(C)ccc31)N2C (configuration not stated) | 10.2% | 7.68% (active) | 78.7% | 28.9% | 35.7% | 26% | 6.97% (active) | 10.7% | 47.3% |  |
| Nc1nc(N)c2c(n1)NC(c1cccc(Nc3ccnc4cc(C(F)(F)F)ccc34)c1)CC(c1ccc3c(c1)OCO3)=N2 (configuration not stated) | 86.9% | 16.1% | 72.5% | 86.1% | 52.2% | 68.2% | 80% | 95.4% | 77.7% |  |
| O=Nc1ccc(NC(=O)Nc2ccc([N+](=O)[O-])cc2)cc1 | 113% | 58.8% | 102% | 87% | 119% | 104% | 98.1% | 101% | 104% |  |
| O=C(Nc1cccnc1Nc1ccc(Cl)cc1)c1cn(Cc2cccc(Oc3ccccc3)c2)nn1 | 59.7% | 23.1% | 58% | 53.3% | 44.1% | 45.2% | 29.2% | 33.6% | 62% | 21.8% |
| O=C(CN1C(=O)S/C(=C\C(Cl)=C\c2ccccc2)C1=O)NC1CCS(=O)(=O)C1 (configuration not stated) | 82.8% | 15.3% | 84.9% | 77% | 26.7% | 94.4% | 85.3% | 56.8% | 81.8% | 64% |
| Cc1ccc(S(=O)(=O)OCC#CCOS(=O)(=O)c2ccc(C)cc2)cc1 | 52.2% | 40.2% | -65.9% (active) | 57.9% | 58.6% | 53.8% | 42.2% | 81.9% | 66.8% | 43.6% |
| C/C(Cc1ccc(Cl)cc1)=C(\c1ccc(OCCN2CCCCCC2)cc1)c1ccc(OC(=O)c2ccccc2)cc1 | 55.6% | 1.83% (active) | 11.7% | 39.7% | 22% | 37.1% | 56% | 71% | 45.2% | -49.8% (active) |
| COc1c2c(cc3c1C(=O)N[C@@H]1[C@@H](O)[C@@H](O)[C@H](O)C[C@@H]31)OCCO2 | 107% | 95.6% | 106% | 109% | 102% | 97.9% | 99.6% | 106% | 98.8% |  |
| COc1cc(/C=C/c2cc(/C=C/c3ccc(O)c(OC)c3)n(C(=O)Nc3ccc(Cl)cc3)n2)ccc1O | 11.7% | -7.3% (active) | 3.94% (active) | 14.3% | -53.6% (active) | 13.9% | -21.9% (active) | 0.163% (active) | 3.11% (active) | 4.04% (active) |
| COc1ccc(C/C(C)=C(\c2ccc(O)cc2)c2ccc(OCCN3CCCCC3)cc2)cc1 | 90.8% | 22.8% | 87.6% | 104% | 79.9% | 81.7% | 98.8% | 83% | 110% | 40.4% |
| Nc1ncnc2c1N=C(c1ccc(Cl)cc1)CC(c1cccc(Nc3ccnc4cc(Cl)ccc34)c1)N2 (configuration not stated) | 83.2% | -0.992% (active) | 84.8% | 63.5% | 34.1% | 53.4% | 67% | 76% | 105% | 64.8% |
| COc1ccc(/C=C2\CN(C(=O)C(Cl)Cl)C/C(=C\c3ccc(OC)c(OC)c3)C2=O)cc1OC | -16% (active) | 4.57% (active) | -70.9% (active) | 7.12% (active) | -67.1% (active) | 17.8% | -39.6% (active) | -23.8% (active) | 18.4% | -72.6% (active) |
| COC(=O)c1nc(-c2ccccc2)oc1S(=O)(=O)N1CCCC(C)C1 (configuration not stated) | 91.3% | 17.7% | 78.2% | 76.8% | 78.8% | 85.8% | 108% | 85% | 82.3% | 39.3% |
| C=C(C)[C@@H]1CC[C@]2(C(=O)N3CCNCC3)CC[C@]3(C)[C@H](CC[C@@H]4[C@@](C)(CCC(=O)N5CCNCC5)[C@H](C(=C)C)CC[C@]43C)[C@@H]12 | 79.1% | 3.02% (active) | 98.9% | 71.2% | 82.2% | 98.4% | 101% | 79.4% | 95.5% | 85.8% |
| CSc1ccc2c3c(n(CCCn4ccnc4)c(=O)c2c1)-c1ccccc1C3=O | 28.5% | 35.6% | 87.8% | 91.4% | 46.3% | 31.7% | 12.1% | 4.89% (active) | 71% | 26.6% |
| C#CCOc1cccc(Nc2ncnc3c2ncn3C2CCN(C(=O)CCl)C2)c1 (configuration not stated) | -95.4% (active) | 0.116% (active) | -84% (active) | -61.2% (active) | -79.4% (active) | -31.6% (active) | 53.4% | -68.5% (active) | 13.1% | -48.6% (active) |
| O=C(O)c1cn(C2CC2)c2cc(N3CCN(C(=O)N/N=C/c4cccc5ccccc45)CC3)c(F)cc2c1=O | 104% | 103% | 101% | 94.9% | 95.5% | 86.3% | 104% | 93.4% | 98.8% | 93.1% |
| C[C@H]1[C@H](C)CC[C@]2(C(=O)NCCNCCN)CC[C@]3(C)C(=CC[C@@H]4[C@@]5(C)CCC(=O)C(C)(C)[C@@H]5CC[C@]43C)[C@H]12 | 51.6% | -9.33% (active) | 71.3% | 52.9% | 85% | 72.6% | 102% | -28.3% (active) | 88.7% | 40.9% |
